What all share (test): NCI-60 one-dose screen, 48 h (100 = growth as untreated, 0 = no growth, -100 = all killed)
Settings in all cases: 10 µM

Assay [1] relates to RPMI-8226 leukemia.
Assay [2] concerns OVCAR-8 ovarian.
For assay [3], the system named is OVCAR-5 ovarian.
In assay [4] the test system is OVCAR-4 ovarian.
For assay [5], the system named is SK-OV-3 ovarian.
Assay [6] concerns IGROV1 ovarian.
Assay [7] concerns OVCAR-3 ovarian.
Assay [8] has as its system HS 578T breast.
Assay [9] deals with NCI/ADR-RES ovarian.
Assay [10] concerns T-47D breast.

This is part of a sample that, as a whole, favours compounds with a hit. Of some 83,000 tested, about 20% had one in any assay.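 Interpretation: 100, growth as untreated; towards 0, rising growth inhibition; 0, no net growth; 0 to -100, cell death. Compounds scoring below 10 were considered active.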 Unmarked numbers belong to inactive results. The source made the active and inactive calls.

Consider `CCCCCCCCCCCCCCCCN(C(C)c1ccccc1)S(=O)(=O)c1ccc(OC)c(N)c1` (stereo not given), for which the growth is 103% in assay [1]; 104% in assay [2]; 104% in assay [3]; 92.1% in assay [4]; 112% in assay [5]; 129% in [6]. Besides, the growth was 107% in assay [7], 126% in assay [8], 98.7% in assay [9] and 113% in assay [10].

For `COc1ccc(C2=Nc3c(C)nn(-c4ccccc4)c3NC(c3ccc(Oc4ccnc5cc(Cl)ccc45)c(OC)c3)C2)cc1` (stereo not given), the growth is 56.7% in assay [1]; 75.2% in [2]; 95.2% in assay [3]; 43% in assay [4]; 74.7% in assay [5]; 73.4% in assay [6]. Further, the growth in assay [7] was 79.9%; in [8], 78.6%; in assay [9] it was 79.9%; in assay [10], 61.9%.

For the compound `Cc1cc(Cc2cc(C)c(O)c(C)c2)cc(C)c1O`, the growth in [1] is 58.2%; in assay [2], 61.9%; in assay [3], 106%; in assay [4], 77.1%; in [5], 53%; in assay [6], 45.2%. Also, the growth is 28.2% in assay [7], 33.8% in [8], 19.4% in [9] and 52.8% in [10].

On to `COc1ccc2c(c1)-c1c(c3cc(OC)ccc3n(CCN(C)C)c1=O)C2=O`, for which the growth in [1] is -14.9% (active); in assay [2], 4.46% (active); in assay [3] it was 46.3%; in [4], -28.3% (active); in [5], 28.7%; in assay [6], -25.6% (active). Further, the growth is 6.8% (active) in assay [7], 25.7% in assay [8], -1.87% (active) in assay [9] and 63.8% in assay [10].

With `CCCCN(CCCC)c1cc(C(=O)CCCCCN)c2ccccc2n1`, the growth was -67.9% (active) in assay [1]; 9.35% (active) in [2]; 105% in assay [3]; 100% in assay [4]; 101% in assay [5]; -73.6% (active) in assay [6]. In addition, the growth in [7] was -96.9% (active); in assay [8] it was 96%; in assay [9], 71.6%; in [10], 92.9%.

For `Nc1c(C(=O)Nc2ccccc2)sc2nc3c(cc12)CCCC3`, the growth was 15.4% in assay [1]; 33.6% in assay [2]; 62% in assay [3]; 49.9% in assay [4]; 24.7% in [5]; 30.5% in assay [6]. Moreover, the growth in assay [7] was -13.7% (active); in assay [8] it was 36.8%; in assay [9] it was 20.4%; in [10], 47.3%.

As to `CC(=O)N1N=C(c2ccc(Cl)cc2)CC1c1sc(Cl)nc1Cl` (stereo not given), the growth is 87.5% in assay [1]; 78% in assay [2]; 96.9% in [3]; 66.4% in [4]; 83.2% in assay [5]; 59.1% in assay [6]. Further, the growth in assay [7] is 75.6%; in assay [8], 98.2%; in [9], 80.7%; in assay [10], 75.1%.

As to `Cc1ccc(NC(=O)Nc2c(Cl)cccc2Cl)cn1`, the growth in assay [1] is 62.9%; in assay [2], 111%; in assay [3] it was 119%; in assay [4] it was 135%; in assay [5] it was 116%; in assay [6] it was 85.9%. Also, the growth in assay [7] is 106%; in [8] it was 97.8%; in assay [9], 105%; in assay [10] it was 96.8%.

For the compound `COc1cc(-c2nn3c(/C=C4/C(=O)Nc5ccccc54)c(-c4ccc(C)cc4)nc3s2)cc(OC)c1OC`, the growth in [1] was 45.4%; in assay [2], 46.8%; in assay [3], 85.9%; in [4], -17.3% (active); in assay [5] it was 79.5%; in assay [6], 77.4%. In addition, the growth in [7] is 43.6%; in [8], -19.4% (active); in [9], 41.8%; in [10], 63.6%.

Take `CCN(CC)CCOc1nc2ccc(OC)cc2c2c1-c1ccc(OC)cc1C2=O`: the growth in assay [1] was -24.5% (active); in assay [2], -60.1% (active); in assay [3] it was 49.3%; in [4], -6.86% (active); in assay [5], 30.9%; in [6] it was -48.8% (active). Further, the growth was -94.2% (active) in assay [7], 10.3% in assay [8], 0.706% (active) in [9] and 68.7% in [10].

On to `COc1ccc(-c2nc3sc(-c4ccc(OC)cc4)c(-c4ccc(OC)cc4)n3c2/C=C/c2ccc(C(C)C)cc2)cc1`, for which the growth was 97.4% in [1]; 97% in assay [2]; 94.6% in [3]; 90.8% in assay [4]; 97.4% in [5]; 111% in assay [6]. Further, the growth was 100% in assay [7], 89.4% in assay [8], 106% in [9] and 97.2% in [10].

Take `COc1ccc(-c2cc(/C=C/C(=O)c3cc(OC)c(OC)c(OC)c3)[nH]n2)cc1OC`: the growth in assay [1] is -39.1% (active); in assay [2], -17.1% (active); in assay [3], 17.5%; in assay [4] it was -51.6% (active); in [5] it was 39.3%; in assay [6], -9.4% (active). In addition, the growth in assay [7] is -17.5% (active); in assay [8], 71%; in assay [9], 12.3%; in [10], -14% (active).

With `CCN1CCC(CCOC)(CN2c3ccccc3Sc3ccc(Cl)cc32)C1` (stereo not given), the growth is 47.4% in [1]; 73.7% in assay [2]; 54.4% in assay [3]; 46.3% in assay [4]; 78.7% in assay [5]; 30.7% in assay [6]. In addition, the growth in assay [7] was 64.8%; in assay [8], 51.5%; in assay [9] it was 75.8%; in [10], 70.5%.

Take `CCCCCCN1CCN(Cc2ccc(N(CC)CC)cc2)C(=O)C1=O`: the growth in [1] was 4.35% (active); in [2], 28.3%; in [3], 58.8%; in [4] it was 54.6%; in assay [5] it was 32.5%; in [6] it was 32.1%. For the same compound, the growth in assay [7] is 5.54% (active); in [8], 20.6%; in assay [9], 0.986% (active); in assay [10], 25.5%.

On to `CCN(CC)CCOc1nc2cc(OC)c(OC)cc2c2c1-c1ccc(OC)cc1C2=O`, for which the growth in assay [1] was 49.2%; in assay [2], 52.9%; in assay [3], 111%; in assay [4], 61.5%; in assay [5], 77.3%; in [6] it was 60.4%. Besides, the growth in [7] is 80%; in assay [8], 89.6%; in assay [9], 64.4%; in [10] it was 107%.

Take `COc1ccc(-c2nn(-c3cccc(NC(=O)c4ccc(Cl)c(Cl)c4)c3)cc2-c2ccncc2)cc1Cl`: the growth in assay [1] was 58%; in assay [2], 75.5%; in [3] it was 92.4%; in assay [4], 93.3%; in assay [5] it was 82.2%; in [6], 84.5%. The growth was 81.9% in assay [7], 72.5% in assay [8], 61.4% in [9] and 62.8% in assay [10].

Take `Cn1c([N+](=O)[O-])cnc1/C=C1\Oc2cc(Cl)ccc2C1=O`: the growth in assay [1] was 11.7%; in [2], -13.3% (active); in [3], 29.1%; in assay [4], 55%; in assay [5], -7.2% (active); in [6], -22% (active). Also, the growth is -33.3% (active) in assay [7], -2.19% (active) in assay [8], -0.2% (active) in assay [9] and 86.6% in [10].

In the case of `C=C1c2c(C)nn(-c3ccc(OC)cc3)c2N(C)C23C[C@@H]1C1(C)c4c(C)nn(-c5ccc(OC)cc5)c4N(C)C(C)(C[C@H]12)C3` (stereo not given in full), the growth in assay [1] was 4.67% (active); in [2], 31.8%; in assay [3], 61.7%; in assay [4], 28.1%; in assay [5] it was 60.2%; in [6], 70.8%. Besides, the growth in assay [7] was 24%; in assay [8] it was 67.4%; in assay [9], 35%; in assay [10] it was 13.4%.

As to `O=[N+]([O-])c1ccc(Oc2cccnc2)c([N+](=O)[O-])c1`, the growth in assay [1] is 25.4%; in assay [2], 91.7%; in assay [3], 93.6%; in assay [4], 50.2%; in assay [5] it was 104%; in [6] it was 92.2%. The growth was 66.2% in [7], 81.9% in assay [8], 51.4% in [9] and 61.1% in assay [10].

On to `Cc1nc2c(c(=O)[nH]1)OCN(Cc1ccccc1)C2`, for which the growth in assay [1] was 101%; in assay [2], 99.1%; in assay [3], 109%; in assay [4], 96.1%; in [5] it was 93.7%; in assay [6], 100%. For the same compound, the growth in [7] was 103%; in assay [8], 109%; in assay [9] it was 107%; in assay [10], 97.8%.

As to `CC(=O)n1c(-c2ccc(Cl)c(Cl)c2)cn(-c2ccc(Cl)cc2)c1=O`, the growth was -10.9% (active) in assay [1]; 20.8% in assay [2]; 42.4% in assay [3]; 5.33% (active) in assay [4]; 19.1% in assay [5]; 4.07% (active) in [6]. Also, the growth in assay [7] is 3.73% (active); in assay [8], -15.5% (active); in [9] it was 11.8%; in assay [10], -47.1% (active).

Take `COc1cc(-c2nc(-c3nnc(-c4ccccc4Cl)o3)c3ccccn23)cc(OC)c1OC`: the growth in assay [1] is 50.2%; in assay [2], 47.8%; in assay [3], 92.5%; in [4], 77.4%; in assay [5] it was 84.5%; in assay [6], 111%. The growth in assay [7] was 86.4%; in assay [8] it was 83.1%; in assay [9] it was 66.4%; in [10], 61.4%.

Take `COc1ccc(Nc2ncnc3c2c(SC)nn3-c2ccccc2)cc1`: the growth in [1] was 85.3%; in [2] it was 98%; in assay [3] it was 96.7%; in assay [4] it was 73.3%; in [5] it was 109%; in assay [6], 88.4%. For the same compound, the growth in assay [7] is 99.1%; in assay [8] it was 136%; in [9] it was 91.9%; in assay [10], 70.7%.

In the case of `O=C(Nc1cccc(Cl)c1)Nc1nccs1`, the growth in assay [1] was 91.1%; in assay [2], 97.9%; in [3], 109%; in assay [4], 90.6%; in [5] it was 100%; in [6] it was 97.5%. Besides, the growth in assay [7] is 114%; in assay [8] it was 115%; in [9], 91%; in assay [10], 73%.

For `COc1cc(Cl)cc(-c2nn(-c3cccc(NC(=O)c4ccc(N5CCOCC5)c(C(F)(F)F)c4)c3)cc2-c2ccncc2)c1`, the growth in assay [1] is 25.2%; in assay [2] it was 42.1%; in [3], 78.4%; in [4] it was 67.9%; in assay [5], 75.7%; in assay [6], 96.5%. Moreover, the growth is 69.4% in assay [7], 40.7% in assay [8], 46.1% in assay [9] and 49.2% in [10].

For `COc1ccc(-c2nn(-c3cccc(NC(=O)c4cccc(C(F)(F)F)c4)c3)cc2-c2ccncc2)cc1Cl`, the growth is 6.49% (active) in [1]; 33% in [2]; 55.8% in assay [3]; 60.7% in assay [4]; 37.8% in assay [5]; 42.4% in [6]. The growth in [7] is 11.9%; in assay [8] it was 24.9%; in assay [9], 15.2%; in assay [10] it was 18.6%.

Turning to `N=C(N)c1ccc(-c2ccc(-c3cccs3)o2)cc1`, the growth in assay [1] is -25.4% (active); in [2] it was 60%; in assay [3], 70.3%; in assay [4], 41.6%; in assay [5], 79.4%; in assay [6] it was 67.5%. Besides, the growth is 71.7% in assay [7], 70.3% in assay [8], 71.5% in assay [9] and 43.8% in [10].
